Screening data as filed in PubChem BioAssay.
Many of the other results were omitted from the sample, so hits are more common in it than they were.
RT RNaseH block: HIV-1 RT RNase H inhibitors, primary screen, biochemical, fluorescence; actives 1.9% (n = 65,000); Gag-Pol polyprotein (Human immunodeficiency virus type 1 group M subtype B (isolate …; inhibition, % at 10 µM; RT-RNase H RNA/DNA duplex cleavage; in the data active = inhibition above about 50%
Each line names hits and unclear results; the compound was inactive in the other large screens.

O=C(CSc1nnc(-c2ccco2)o1)N1c2ccccc2CCc2ccccc21	none
COC(=O)C1=C(C)NC2=C(C(=O)CCC2)C1c1ccccn1 (stereo unspecified)	none
CCCN(CCC)S(=O)(=O)c1ccc(C(=O)Nc2nnc(CSC)o2)cc1	none
COc1nc(N2CCCC2)nc(-n2cc(-c3ccccc3)nn2)n1	none
c1ccc2c(-c3nc4ncccc4o3)cccc2c1	none
CCCc1nnc(NC(=O)c2c(O)c3cccc4c3n(c2=O)CCC4)s1	RT RNaseH block 72
O=c1[nH]c2cc3c(cc2cc1CN(CC1CCCO1)S(=O)(=O)c1ccccc1)OCCO3 (stereo unspecified)	none
CSc1nsc(SCc2ccc(F)cc2)n1	none
C=CCn1c(Cc2cccs2)nnc1SCC(=O)Nc1ccc(OC)cc1	none
NC(=O)c1c(NC(=O)c2cccs2)sc2c1CCCCCC2	RT RNaseH block 57
COc1ccc(OC)c(S(=O)(=O)NCc2ccccc2)c1	none
C=CCn1c(=S)[nH]c2ccccc2c1=O	none
Cc1oc(-c2ccc(F)cc2)cc1-c1nn2c(-c3ccoc3C)nnc2s1	RT RNaseH block 63
CCOC(=O)CN1CC23C=CC(O2)C(C(=O)Nc2ccc(C(C)=O)cc2)C3C1=O (stereo unspecified)	none
COC(=O)c1ccc2c(=O)n(CC3CCCO3)c(SCC(=O)Nc3ccccc3OC)nc2c1 (stereo unspecified)	none
COc1ccc(Cc2nn3c(-c4cc(OC)c(OC)c(OC)c4)nnc3s2)cc1	RT RNaseH block 54
Cc1cc(C)nc(Sc2c(C)nn(-c3ccccc3)c2C)n1	none
Cc1cc(/C=N/n2cnnc2)c(C)n1-c1ccc(Cl)cc1Cl	none
CCOC(=O)c1sc(-c2ccccc2)cc1N	none
CC(C)=CCCC(C)NC(=O)NC1CCCCC1 (stereo unspecified)	none
CC(=O)NC(c1ccco1)c1ccc2cccnc2c1O (stereo unspecified)	none
COC(=O)Cc1cc(=O)[nH]c(/N=C(/NC(=O)c2ccccc2)Nc2ccccc2C)n1	RT RNaseH block 53
Cc1cc2oc(=O)cc(CN3CCC(C)CC3)c2c(C)c1Cl	none
CCOC(=O)C1CCN(C(=O)C2CCN(S(=O)(=O)c3cccc4cccnc34)CC2)CC1	none
c1ccc(-c2nnc3sc(-c4ccncc4)nn23)cc1	none
CCCC(=O)C1=C(c2ccccc2)C(C#N)(C#N)C(C#N)=C1N	none
COC(=O)c1ccccc1NC(=O)C1CC(=O)N(C2CCCCC2)C1 (stereo unspecified)	none
Cc1ccc(-c2nn3c(C)nnc3s2)cc1NC(=O)c1ccc(-c2ccc(Cl)cc2Cl)o1	RT RNaseH block 60
CCOc1ccc(NC(=O)CN(C)CC(=O)NC2CCCc3ccccc32)cc1OCC (stereo unspecified)	none
Cc1c(NC(=O)OCCNC(=O)Nc2ccccc2)sc(=S)n1C	none
COCCn1c(SCC(=O)NCC2CCCO2)nc2c(c1=O)SC(C)C2 (stereo unspecified)	none
CC(=O)n1c2ccccc2c2c1c1ccccc1n2C	RT RNaseH block 57
COC(=O)c1sc2ccccc2c1C(=O)OC	none
COc1ccc(CNC(=O)CCCCCn2c(SCC#N)nc3cc4c(cc3c2=O)OCO4)cc1	RT RNaseH block 57
Clc1ccc(CSc2nnc(-c3cccnc3)n2Cc2ccco2)c(Cl)c1	none
COC(=O)c1sc2ccccc2c1NC(=O)c1cccs1	none
Clc1ccc(-n2nnnc2SCc2c(-c3ccccc3)nc3sccn23)cc1	none
CNC(=O)N(c1ccccc1)c1ccccc1	none
CCC(C)(C)n1nnnc1C(c1cc(OC)c(OC)c(OC)c1)N1CCN(c2ccccc2)CC1 (stereo unspecified)	none
Cc1nnc(SCCn2c(N3CC(C)CC(C)C3)nc3c2c(=O)[nH]c(=O)n3C)s1 (stereo unspecified)	none
O=C(Nc1ccc(N2CCCCC2)cc1)c1ccccc1	none
O=C1CCCC2=C1C(c1ccccc1O)C1=C(CCCC1=O)O2	none
CSc1nc2sc3c(c2c2nnnn12)CCC3	none
Cc1cc(NC(=O)c2cc(-c3ccccc3)on2)n(-c2ccccc2)n1	none
COc1ccccc1N1CCN(CCCNC(=O)Nc2ccccc2)CC1	none
Cc1cc(NC(=O)COC(=O)CCCOc2ccc(Cl)cc2C)no1	none
Cn1c2ccccc2c2cnn(CC(=O)O)c(=O)c21	none
CS(=O)(=O)Nc1ccccc1C(=O)c1ccccc1	none
COc1ccc(-c2c(=O)n(OCc3ccccn3)c3ccccc3[n+]2[O-])cc1OC	RT RNaseH block 56
COc1cccc(-n2nnnc2SCC(=O)c2cc(OC)ccc2OC)c1	none
CCCOc1ccccc1Nc1nnc(C)c(=O)[nH]1	none
CC(=O)N=c1sc(S(N)(=O)=O)nn1C	RT RNaseH block 67
COC(=O)c1ccc(CSc2nnc(-c3ccncc3)o2)o1	none
C=CCOC(=O)c1sc(N2C(=O)c3oc4ccccc4c(=O)c3C2c2ccco2)nc1C (stereo unspecified)	none
O=c1c2ccccc2nnn1CSc1nnc(-c2cccs2)n1Cc1ccccc1	none
CCc1cc2c(NCCC(=O)O)nc(C)nc2s1	none
O=S(=O)(c1ccccc1)N1C2CCC1CC(O)(c1cccnc1)C2 (stereo unspecified)	none
Cc1ccc(S(=O)(=O)Nc2ccc3oc(=O)sc3c2)c(C)c1	RT RNaseH block 60
CCCCCOC(=O)CSc1nc2c(c(=O)[nH]c(=O)n2C)n1Cc1ccc(Cl)cc1	none
O=c1c(C(c2nnnn2C2CCCCC2)N2CCCCC2)coc2ccc(Cl)cc12 (stereo unspecified)	none
CCOc1ccccc1C(=O)N1CCCCC1C (stereo unspecified)	none
